Assay outcomes: PubChem BioAssay, National Center for Advancing Translational Sciences (NCATS)
Shown are actives, neighbours in structure and some others; about 21% of the full set was active somewhere.
Pf growth 48h: Primary qHTS for delayed death inhibitors of the malarial parasite plastid, 48 hour incubation; P. falciparum luciferase growth in erythrocytes, 48 h; Potency, µM (series often up to 28.7 µM), inactives show at the top dose activity change, negative = inhibition, actives largely listed as inhibitors; 5.9% of 310,000 active; AID 504832, 2011; also: potency is read from the fitted curve at half-maximal effect; % is scaled to controls: 0 for no effect and ±100 for the full control effect
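A one-generation exposure of luciferase-tagged malaria parasites in RPMI 1640/Albumax erythrocyte culture, 37 C and 5% CO2. Inhibition is inferred from decreased luminescence after adding detection reagent.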
SARS PLP yeast: qHTS of Yeast-based Assay for SARS-CoV PLP; S. cerevisiae expressing SARS-CoV PLpro, growth rescue; Potency, µM (highest dose often 32.9 µM), without a hit: top-dose activity, positive = growth rescue, hits mostly activators; 0.19% of 330,000 active; AID 485353, 2010; calls by dose curve; also: potency is read from the fitted curve at half-maximal effect; 0% is about no effect; nearly all actives have a fitted effect of over 55% in size
CHX counter: Cycloheximide Counterscreen for Small Molecule Inhibitors of Shiga Toxin. cell reporter, cycloheximide protein synthesis inhibition counterscreen. 12% of 300,000 active. max response, %. AID 2314, 2010; in the data active = max response mostly above about 13%, no sharp cut-off; inactive = mostly below about 14%; also: read at 38.3 µM for the half of the compounds with a filed dose; 0% is about no effect
NS1 function inh: qHTS Assay for Inhibitors of Influenza NS1 Protein Function; AID 2326, 2010; 0.4% of 270,000 active; Potency, µM (top dose mostly 46.1 µM), inactives show at the highest dose activity, positive = more growth; calls by dose curve; also: potency is read from the fitted curve at half-maximal effect; actives are rising curves; nearly all actives have a fitted effect of over 50% in size
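OD600 was taken as the measure of yeast growth restored by compound in an NS1-expressing S. cerevisiae strain. Cells had been washed out of glucose medium and diluted 1:100 into galactose -URA medium, pH 6.0.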
Pf growth 96h: Primary qHTS for delayed death inhibitors of the malarial parasite plastid, 96 hour incubation | P. falciparum luciferase reporter growth, 96 h | Potency, µM (titrated, usually from 28.7 µM), for inactives: at the highest dose activity change, negative = inhibition, usual class: inhibitors | 6.9% of 320,000 active | AID 504834, 2011; also: potency is read from the fitted curve at half-maximal effect; % is scaled to controls: 0 for no effect and ±100 for the full control effect
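Plates of compound plus infected erythrocytes (2% hematocrit, 0.05% parasitemia final) incubate 96 hours, 37 C, 5% CO2. Detection reagent added; reduced luminescence from the parasites' luciferase reporter flags inhibition.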
Shiga inhibitor: A qHTS for Small Molecule Inhibitors of Shiga Toxin. Vero cells, Shiga toxin protein synthesis inhibition reporter. AID 2315, 2010. 9.2% of 290,000 active. inhibition, % at 38.7 µM; in the data active = inhibition mostly above about 28%, no sharp cut-off; inactive = mostly below about 43%; also: 0% is about no effect
Starred values were filed as active, the others as inactive; i = inactive; ? = inconclusive; . = not tested or not shown; + = active, no number; ! = not confirmed by another sample; [ ] = another dose, or the depositor's remark. Unless noted, calls follow the shape of the dose curve; as a rule, active = well fitted inhibition curve with a large enough effect; inconclusive = small, poorly fitted or top-dose-only effect, or another doubt; inactive = no such curve, though single readings can be large or run the other way.

SMILES	Pf growth 48h	SARS PLP yeast	CHX counter	NS1 function inh	Pf growth 96h	Shiga inhibitor
CCCc1cc(=O)c2ccc(OCC(C)=O)cc2o1	63.1%	0.6%	2.1	-3.5%	0.0%	3.1
COc1ccc(-c2cnc3c(-c4ccc(F)cc4)cnn3c2N)cc1	193.9%	7.1%	51.0*	-2.1%	257.0%	121.2*
NC(=O)c1cnn(C2CCS(=O)(=O)C2)c1 (stereo unspecified)	-14.0%	-1.5%	11.4	.	?	29.2
COC(=O)[C@@H](NC(=O)NC1CCCCC1C)C(C)C (stereo partly specified)	3.1%	0.0%	-1.6	1.9%	?	-4.0
Cc1cnn(-c2cc(N/N=C/c3cccc(F)c3)ncn2)c1	1.2%	-3.6%	-3.6	0.0%	1.85µM*	-9.7
COc1cc2c(cc1OC)-c1cc(Nc3ccccc3Br)nc(=O)n1CC2	?	-0.1%	16.9*	-8.3%	?	-0.5
S=C(NCCc1ccccc1)NC1CCCCCC1	77.5%	-31.0%	50.8*	-35.9%	84.5%	72.9*
Cc1ccc(CCN2CC(C(=O)NC3CCCCC3)CC2=O)cc1 (stereo unspecified)	-3.3%	0.4%	29.9*	-3.8%	18.5%	3.5
CC(=O)NCCCS(=O)(=O)O	-2.7%	.	.	.	-48.4%	.
Cc1ccc(OCC(=O)Nc2ccc3c(c2)CCC3)c([N+](=O)[O-])n1	36.7%	0.2%	39.9*	.	-0.4%	66.7*
N[C@@H](Cc1ccc(N(CCCl)CCCl)cc1)C(=O)O	?	.	.	.	9.53µM*!	.
Cc1c2ccccc2cc(Cc2ccccc2)[n+]1C	?	0.0%	-2.2	8.0%	-20.0%	-1.7
COc1ccc(S(=O)(=O)N2CCCCC2)cc1NC(=O)CNc1ccc(F)cc1C	?	-0.8%	.	.	-57.3%	.
Cc1nc2ccc(NC(=O)c3ccc(Br)o3)cc2s1	88.8%	-4.8%	36.4*	.	162.2%	66.5*
CCCN(CC(=O)Nc1ccccc1C)C(=O)c1sc2ccccc2c1Cl	?	-5.8%	.	.	-23.2%	.
COc1ccc(C2CC2/C(=N/O)c2ccccn2)cc1 (stereo unspecified)	325.7%	?	20.8*	.	-49.0%	107.7*
COc1ccc(NC(=O)c2cc(OCCCN(C)C)nn2Cc2ccccc2)cc1	.	.	7.5	.	.	0.5
Cc1cccc(OCC(=O)Nc2cc(C)on2)c1	31.5%	-10.9%	15.7*	-12.3%	?	+
CCn1c(=O)cc(OCC(=O)Nc2ccccc2N2CCN(C)CC2)c2ccccc21	.	2.1%	4.1	?	9.28µM*	-7.9
O=C1Nc2ccc(Br)cc2C1=Nc1ccc(-c2nnc3n2CCCCC3)cc1	-3.1%	-7.9%	-2.9	-46.4%	.	-6.7
O=C(c1nc2nc(-c3cccs3)cc(C(F)(F)F)n2n1)N1CCN(Cc2ccccc2)CC1	?	-15.7%	-3.8	-6.3%	207.3%	-4.6
CN(CC(=O)O)C(=O)[C@H](Cc1ccccc1)NC(=O)[C@@H](CCCN=C(N)N)NC(=O)[C@@H](N)Cc1ccc(O)cc1	.	.	-2.6	.	.	-6.4
NS(=O)(=O)c1ccc(CNC(=O)C2CCCCC2)cc1	9.1%	1.0%	-0.9	-2.6%	.	-8.7
Cn1cccc1CC(=O)N/N=C\c1c2ccccc2cc2ccccc12	18.3%	-1.1%	-2.8	6.4%	22.0%	28.4
O=C(Nc1ccc(Cl)cc1)N1CCN(c2ncccn2)CC1	?	-0.5%	19.6*	-1.5%	?	45.6
SMILES	Pf growth 48h	SARS PLP yeast	CHX counter	NS1 function inh	Pf growth 96h	Shiga inhibitor
CCOC(=O)C1=C(C)N=c2s/c(=C\c3cc(OC)c(OC)c(OC)c3)c(=O)n2C1/C=C/c1ccccc1 (stereo unspecified)	14.7µM*	-19.1%	-2.5	12.7%	2.08µM*	-17.6
OCCN(Cc1nc(-c2ccc3c(c2)OCO3)no1)Cc1cccs1	47.0%	-3.4%	17.0	-37.4%	25.5%	36.0*
Cc1ccc(S(=O)(=O)N2CCC(C(=O)NNC(=O)c3ccc(F)cc3)CC2)cc1	-2.6%	4.5%	1.3	.	-10.2%	-6.0
CC(C)Oc1ccc(C(=O)Nc2ccc(N3CCN(C(=O)c4ccco4)CC3)cc2)cc1	?	1.5%	-2.8	12.1%	?	-9.6
Cc1ccc(O)c(C(=O)c2cc(C#N)c(=O)n(C(C)c3ccccc3)c2)c1 (stereo unspecified)	3.29µM*	-0.4%	-5.5	.	5.86µM*	31.4
CCN(CC)CCNC(=O)C(Oc1ccccc1)Oc1ccccc1	11.4%[0.00184 µM]	0.4%	-2.3	4.4%	16.6%	-6.3
COc1ccc(CCC(=O)N2CCN(S(=O)(=O)c3cccc(Cl)c3)CC2)cc1	?	-1.8%	.	.	?	.
COc1cc(Cn2ccnc2)c(OC)cc1Cn1ccnc1	9.28µM*	-2.3%	-4.5	2.4%	?	-27.5
COCCCn1cc(C(=O)c2cc(Br)ccc2O)cc(C#N)c1=O	?	0.0%	2.3	.	9.28µM*	-6.7
COc1cc(C(=O)O)ccc1O	10.0%	7.7%	-4.3	8.6%	-5.2%	-14.4
CCC(=O)c1cn(/C(=C\C(=O)OC(C)(C)C)CCC(OC)OC)cc1CC	?	-1.3%	.	.	?	.
Fc1ccc(C2c3cccn3CCN2C(=S)Nc2cccc(Br)c2)cc1 (stereo unspecified)	11.7µM*	-9.5%	16.2	.	?	-13.7
O=C(N/N=C/C=C/c1ccccc1)c1n[nH]c2c1CCC2	.	4.8%	15.4*	9.9%	-17.8%	20.6
O=C(N/N=C/C(Br)=C\c1ccccc1)c1n[nH]c2c1CCC2	.	-44.5%	64.2*	-11.4%	-11.0%	110.7*
C/C(=N\NC(=S)Nc1ccc(C(C)C)cc1)c1ccc2c(c1)OCO2	-6.5%	0.3%	10.7	.	?	35.3*
COC(=O)c1c(NC(=O)CSc2nc3nc(C)cc(C)n3n2)sc(C)c1C	-8.4%	6.7%	-1.8	8.5%	48.7%	19.5
CC(=O)O/N=C(\N)c1ccc(-c2csnn2)cc1	295.5%	-1.4%	33.8*	-2.5%	124.1%	64.7*
Cc1ccc(C(=O)Nc2nc3ccc(S(C)(=O)=O)cc3s2)s1	65.3%	1.5%	69.5*	11.8%	23.5%	72.4
Cc1cc(C)c(NC(=O)CNC(=O)Cc2sc(C)nc2-c2ccc(F)cc2)c(C)c1	13.1µM*	2.7%	.	.	?	.
COc1ccc(S(=O)(=O)N2CCN(C(=O)c3cc(-c4ccc(Br)cc4)n[nH]3)CC2)cc1OC	9.28µM*	-5.2%	9.6	23.1%	?	-7.4
CN1CCN(C(=O)c2ccc(-c3ccccc3)cc2)CC1	7.3%	5.6%	9.4	21.7%	0.0%	26.1
Cc1cc(C)c(NC(=S)NCC2CCN(C(C)c3ccccc3)C2)c(C)c1 (stereo unspecified)	?	6.6%	-9.9	.	?	-15.7
CCOc1cc(C(=O)N=c2sccn2C)cc(Br)c1OC	?	-10.3%	12.3	-10.8%	7.38µM*	-4.8
CCN(CC(=O)Nc1c(F)cccc1F)C(=O)c1ccc(=O)n(Cc2ccccc2)n1	61.6%	-5.6%	-2.5	5.4%	-2.3%	-1.9
COc1ccc(N2CC(NS(=O)(=O)c3cccs3)CC2=O)cc1 (stereo unspecified)	0.6%	-1.8%	.	.	1.6%	.
